Assay results: PubChem BioAssay
Values joined by “and” are separate entries in the source; they are usually repeats but may differ in a detail not shown here. Equal values may be shown once. Active and inactive are the calls of the source.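 How the source made its calls, unless noted: active means thallium flux through the channel raised or lowered by more than 3 SD from vehicle-only wells, actives on both sides; inactive means the rest.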

Columns and labels:
[1] = Wnt pathway potentiators raising nuclear beta-catenin – imaging, WNT3A-conditioned medium, mouse C2C12, NPC library, primary screen (AID 1117326; in the data active means nuclear beta-catenin stimulation mostly above about 4.2%, no sharp cut-off; inactive means mostly below about 10%); settings: stronger effect = higher value
[2] = stimulators of insulin release from INS-1E, primary screen, cell-based, 5 mM glucose, NPC library (AID 1117329;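 active means compound raises insulin release from rat beta cells at 5 mM glucose, no numeric limit stated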); settings: rat INS-1E insulin secretion, at 10 µM, stronger effect = higher value
[3] = growth inhibition of GSK3B-pretreated HCT116 cells – cell-based, CellTiter-Glo, 0.2 to 20 µM (AID 1117336;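 active means compounds lowering colon cancer cell viability after pretreatment blocking the GSK3B kinase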); settings: HCT116 viability after GSK3B inhibitor, at 20 µM, stronger effect = higher value
[4] = inhibition of endothelial tube formation, primary screen, imaging, VEGF stimulated, CD31 staining, tube area, NPC library (AID 1117340;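 active means compound that reduces growth-factor-driven endothelial tube area in a mixed cell culture, no cutoff stated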); settings: VEGF-stimulated ADSC/ECFC co-culture, at 10 µM, stronger effect = higher value
[5] = GLP1 release stimulators, primary, NCI-H716, NPC library (AID 1117341;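 active means compound raises GLP1 secretion from the human gut endocrine cells, with no numeric limit stated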); settings: NCI-H716 cells, at 10 µM, stronger effect = higher value
[6] = HCT116 colon cancer cell growth inhibition, primary screen, CellTiter-Glo luminescence, NPC library (AID 1117342;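 active means compounds that lower survival of HCT116 colon cancer cells in the luminescence readout, no numeric limit stated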); settings: at 20 µM (top of the series)
[7] = reduced SW480 viability measured with CellTiter-Glo, NPC library, primary (AID 1117343;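 active means compounds that lower viability of the colon cancer cells in the luminescence readout, with no numeric limit stated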); settings: CellTiter-Glo luminescence; at 20 µM (top of the series)
[8] = NPC library primary testing for decreased DLD-1 cell viability via CellTiter-Glo (AID 1117346;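 active means compounds that lower survival of DLD-1 colon cancer cells in the luminescence readout, no cutoff given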); settings: DLD-1 viability, CellTiter-Glo luminescence; at 20 µM (top of the series)
[9] = target: 6-phosphogluconate dehydrogenase, decarboxylating (Homo sapiens) (UniProt P52209); assay: inhibition of human phosphogluconate dehydrogenase – biochemical, recombinant enzyme, NADPH absorbance, primary screen (AID 1159550;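 active means at least 20% inhibition of 6-phosphogluconate dehydrogenase activity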); settings: recombinant 6PGD, NADPH absorbance 341 nm; at 10 µM; stronger effect = higher value
Sequence of 6-phosphogluconate dehydrogenase, decarboxylating (Homo sapiens) (P52209 whole entry, looked up): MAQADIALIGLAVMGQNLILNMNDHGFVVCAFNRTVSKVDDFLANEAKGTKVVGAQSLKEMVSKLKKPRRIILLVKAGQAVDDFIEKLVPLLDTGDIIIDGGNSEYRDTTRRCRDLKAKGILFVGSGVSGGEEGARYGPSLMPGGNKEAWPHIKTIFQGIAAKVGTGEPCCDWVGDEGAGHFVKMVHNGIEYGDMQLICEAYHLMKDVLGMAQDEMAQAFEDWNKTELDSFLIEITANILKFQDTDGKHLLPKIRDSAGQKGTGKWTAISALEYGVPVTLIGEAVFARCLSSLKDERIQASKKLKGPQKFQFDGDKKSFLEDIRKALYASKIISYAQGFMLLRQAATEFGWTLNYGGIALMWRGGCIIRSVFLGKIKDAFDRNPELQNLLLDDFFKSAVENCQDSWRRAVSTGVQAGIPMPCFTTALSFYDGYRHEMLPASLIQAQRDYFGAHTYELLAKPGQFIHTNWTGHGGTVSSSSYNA

[10] = modulation of C. elegans fzo-1 (AID 1259413; call rule not given here;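 further: fzo-1 mutant C. elegans worms in liquid wells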); settings: C. elegans fzo-1 modulator screen, mean read-out; stronger effect = higher value
[11] = EMT-state selective cytotoxicity in co-culture – imaging, PC-3E GFP, TEM4-18 mCherry, primary screen (AID 1345086;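 active means compounds killing one labelled cell type while sparing the other, by normalised counts and ratio limits, not self-fluorescent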;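 on all read-outs here: cells exposed to compound for 72 h before imaging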;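 on red/green cell ratio (normalised): normalised mesenchymal count divided by normalised epithelial count so high means epithelial killing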); settings: PC-3E GFP / TEM4-18 mCherry co-culture, imaging cell counts, at 1 µM; for red/green cell ratio (normalised): actives lie on both sides, counts scaled to control wells, 1 = unselective
[12] = MELAS cybrid and Rieske KO viability enhancers – cell-based, MELAS cybrids, Rieske KO mouse fibroblasts, CellTiter-Glo, primary screen (AID 1508586;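 active means mean z-score across replicates of 1.96 or higher in either the MELAS or the Rieske mutant cell line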;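 further: z relative to plate mean and SD of compound and empty wells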); settings: low glucose
[13] = target: NAD(+) hydrolase SARM1 (Homo sapiens) (UniProt Q6SZW1); assay: blocking NAD cleavage by SARM1 SAM-TIR – cell lysate, NAD-Glo luminescence (AID 1508614;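 active means compound whose remaining NAD level is above about 45 nM, limit read from the data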); settings: SAM-TIR HEK293T lysate NADase, at 1 µM, stronger effect = higher value
Sequence of NAD(+) hydrolase SARM1 (Homo sapiens) (Q6SZW1 whole entry, looked up, the tested form may be a part): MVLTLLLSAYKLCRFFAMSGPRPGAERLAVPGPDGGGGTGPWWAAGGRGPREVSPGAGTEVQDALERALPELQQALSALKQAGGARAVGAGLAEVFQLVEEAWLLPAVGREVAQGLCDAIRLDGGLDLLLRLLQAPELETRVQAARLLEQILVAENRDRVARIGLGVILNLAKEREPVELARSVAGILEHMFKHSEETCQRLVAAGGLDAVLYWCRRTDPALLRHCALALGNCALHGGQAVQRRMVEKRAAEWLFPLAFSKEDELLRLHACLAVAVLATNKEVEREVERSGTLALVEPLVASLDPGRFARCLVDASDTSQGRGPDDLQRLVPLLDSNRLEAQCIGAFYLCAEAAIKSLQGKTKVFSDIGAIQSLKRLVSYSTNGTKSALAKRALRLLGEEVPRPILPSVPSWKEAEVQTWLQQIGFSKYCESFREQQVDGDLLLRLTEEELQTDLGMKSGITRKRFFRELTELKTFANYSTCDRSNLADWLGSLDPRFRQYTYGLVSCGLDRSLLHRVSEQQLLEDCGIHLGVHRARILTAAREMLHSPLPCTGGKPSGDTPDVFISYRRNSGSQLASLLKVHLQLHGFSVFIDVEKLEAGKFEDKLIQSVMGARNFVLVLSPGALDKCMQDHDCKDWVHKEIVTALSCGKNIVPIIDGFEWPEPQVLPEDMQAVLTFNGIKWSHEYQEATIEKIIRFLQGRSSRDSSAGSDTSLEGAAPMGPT

[14] = target: Mitogen-activated protein kinase 7 (Homo sapiens) (UniProt Q13164); assay: Gal4-ERK5 driven luciferase induction – cell-based, HTS, primary screen (AID 1508626;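 active means luciferase signal above three times the same-plate solvent-only control wells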;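 further: luciferase driven by Gal4-ERK5 fusion binding five Gal4 sites before minimal TATA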); settings: HeLa Gal4-ERK5 transactivation, 18 h, at 5 µM, stronger effect = higher value
Sequence of Mitogen-activated protein kinase 7 (Homo sapiens) (Q13164 whole entry, looked up, the tested form may be a part): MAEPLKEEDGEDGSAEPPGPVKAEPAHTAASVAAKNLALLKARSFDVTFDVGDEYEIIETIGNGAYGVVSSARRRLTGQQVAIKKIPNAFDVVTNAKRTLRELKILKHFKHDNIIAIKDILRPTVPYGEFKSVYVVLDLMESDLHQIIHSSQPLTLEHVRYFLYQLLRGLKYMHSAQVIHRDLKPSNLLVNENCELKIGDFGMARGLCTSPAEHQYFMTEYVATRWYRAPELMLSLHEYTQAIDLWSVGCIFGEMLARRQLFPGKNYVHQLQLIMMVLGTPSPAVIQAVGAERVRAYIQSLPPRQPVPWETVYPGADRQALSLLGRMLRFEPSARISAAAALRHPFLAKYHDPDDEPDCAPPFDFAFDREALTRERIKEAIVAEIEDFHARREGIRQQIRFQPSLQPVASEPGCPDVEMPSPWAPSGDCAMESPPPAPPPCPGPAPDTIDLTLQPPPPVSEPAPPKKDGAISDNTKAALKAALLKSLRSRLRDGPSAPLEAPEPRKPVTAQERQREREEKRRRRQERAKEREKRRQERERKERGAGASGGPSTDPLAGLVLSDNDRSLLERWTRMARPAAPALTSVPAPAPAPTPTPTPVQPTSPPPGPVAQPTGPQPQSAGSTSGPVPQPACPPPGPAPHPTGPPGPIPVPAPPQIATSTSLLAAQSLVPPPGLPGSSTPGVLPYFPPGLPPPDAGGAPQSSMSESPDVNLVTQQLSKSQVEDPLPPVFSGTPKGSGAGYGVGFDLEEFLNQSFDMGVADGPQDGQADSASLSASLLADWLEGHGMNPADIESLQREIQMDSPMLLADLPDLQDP

F380Y = assay: BK channel mutant inhibitors and activators – cell-based, U2OS BacMam, thallium flux, beta subunits, selectivity assay, profiling panel (AID 1259406); settings: U2OS BacMam BK variants, at 30 µM;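 further: initial slope of Thallos dye fluorescence rise after thallium is added; log ratio against the mean of 0.3% DMSO vehicle wells on the same plate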
F380Y/beta1 = assay: as above; settings: U2OS BacMam BK variants, at 30 µM
F380Y/beta2Delta = assay: as above; settings: U2OS BacMam BK variants, at 30 µM
[15] = viability loss with induced miR-34 in A549 – imaging, A549 dox-inducible miR-34, nuclei and caspase counts, primary screen (AID 1347080;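 active means compounds whose cell count with miR-34 switched on is under 0.7 times the count with it off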); settings: A549 miR-34 inducible, Hoechst nuclei count, 48 h
[16] = measured here: epithelial PC-3E GFP cell survival
[17] = measured here: mesenchymal TEM4-18 mCherry cell survival
[18] = MELAS cybrid survival, CellTiter-Glo 48 h, stronger effect = higher value
[19] = Rieske KO mouse fibroblast survival, CellTiter-Glo 72 h
[20] = stronger effect = lower value, cell number ratio, induced over uninduced
[21] = measured here: relative caspase fold change +Dox/-Dox
[22] = measured here: total cells with miR-34 induction, stronger effect = lower value
[23] = measured here: total cells without miR-34 induction

CC(COc1ccccc1)N(CCCl)Cc1ccccc1 (stereo not drawn)
nuclear beta-catenin stimulation ([1]; at 10 µM): 1.1% (inactive)
nuclear beta-catenin stimulation ([1]; stimulation, at 2 µM): -0.3%
insulin secretion stimulation [2]: 2.8% (inactive)
viability decrease [3]: -32.1% (inactive)
tube area decrease [4]: 7% (inactive)
GLP1 secretion stimulation [5]: 3.8% (inactive)
inhibition of viability [6]: -3.6% (inactive)
viability decrease (inhibition) [7]: 13% (inactive)
viability decrease (inhibition) [8]: -2.9% (inactive)
inhibition [9]: 0.0837% (inactive)
mean signal [10]: 239 (inactive)
red/green cell ratio (normalised) [11]: 1.22 (inactive)
normalised cell number [11, 16]: 1.17
normalised cell number [11, 17]: 1.43
z-score [12, 18]: -0.333 (inactive) and -0.71 (inactive) and -0.596 (inactive)
z-score [12, 19]: 0.469 and 0.0989 and -0.341
remaining NAD [13]: 10 nM (inactive)
luciferase signal [14]: 68 AU (inactive)
log fold change Tl+ flux (F380Y): -0.0529 (inactive)
log fold change Tl+ flux (F380Y/beta1): -0.00151 (inactive)
log fold change Tl+ flux (F380Y/beta2Delta): -0.054 (inactive)

CC1(C)O[C@@H]2[C@@H](CO[C@@]3(COS(N)(=O)=O)OC(C)(C)O[C@@H]23)O1
nuclear beta-catenin stimulation ([1]; at 10 µM): -1.6% (inactive)
nuclear beta-catenin stimulation ([1]; stimulation, at 2 µM): 0.6%
insulin secretion stimulation [2]: -0.2% (inactive)
viability decrease [3]: -4.2% (inactive)
tube area decrease [4]: 14.7% (inactive)
GLP1 secretion stimulation [5]: -0.1% (inactive)
inhibition of viability [6]: -8.2% (inactive)
viability decrease (inhibition) [7]: -0.9% (inactive)
viability decrease (inhibition) [8]: -7.1% (inactive)
inhibition [9]: 5.76% (inactive)
mean signal [10]: 229 (inactive)
red/green cell ratio (normalised) [11]: 1.43 (inactive)
normalised cell number [11, 16]: 1.11
normalised cell number [11, 17]: 1.58
fold change [15, 20]: 0.931 (inactive) and 0.874 (inactive)
fold change [15, 21]: 1.93 and 6.61
cell count [15, 22]: 9480 and 11800
cell count [15, 23]: 10200 and 13500
z-score [12, 18]: 0.776 (inactive)
z-score [12, 19]: 0.627
remaining NAD [13]: 10 nM (inactive)
luciferase signal [14]: 24 AU (inactive)
log fold change Tl+ flux (F380Y): -0.00202 (inactive)
log fold change Tl+ flux (F380Y/beta1): 0.0196 (inactive)
log fold change Tl+ flux (F380Y/beta2Delta): 0.0184 (inactive)

CC(=O)CC(c1ccccc1)c1c(O)c2ccccc2oc1=O (stereo not drawn)
nuclear beta-catenin stimulation ([1]; at 10 µM): 3.2% (inactive)
nuclear beta-catenin stimulation ([1]; stimulation, at 2 µM): 0.2%
insulin secretion stimulation [2]: 0.2% (inactive)
viability decrease [3]: -5.05% (inactive)
tube area decrease [4]: -0.7% (inactive)
GLP1 secretion stimulation [5]: 3.5% (inactive)
inhibition of viability [6]: -17.8% (inactive)
viability decrease (inhibition) [7]: 32.5% (inactive)
viability decrease (inhibition) [8]: 7% (inactive)
inhibition [9]: 6.78% (inactive)
mean signal [10]: 249 (inactive)
red/green cell ratio (normalised) [11]: 0.98 (inactive)
normalised cell number [11, 16]: 1.05
normalised cell number [11, 17]: 1.02
fold change [15, 20]: 0.928 (inactive) and 0.882 (inactive) and 0.918 (inactive)
fold change [15, 21]: 1.54 and 1.82 and 3.53
cell count [15, 22]: 10300 and 5280 and 12200
cell count [15, 23]: 11100 and 5980 and 13300
z-score [12, 18]: -0.697 (inactive)
z-score [12, 19]: -0.222
remaining NAD [13]: 10 nM (inactive)
luciferase signal [14]: 136 AU (inactive)
log fold change Tl+ flux (F380Y): -0.00266 (inactive)
log fold change Tl+ flux (F380Y/beta1): -0.0341 (inactive)
log fold change Tl+ flux (F380Y/beta2Delta): 0.0322 (inactive)

CN[C@H]1CC[C@@H](c2ccc(Cl)c(Cl)c2)c2ccccc21
nuclear beta-catenin stimulation ([1]; at 10 µM): 6.5% (inactive)
nuclear beta-catenin stimulation ([1]; stimulation, at 2 µM): -1.4%
insulin secretion stimulation [2]: 11.8% (inactive)
viability decrease [3]: 98.7% (active)
tube area decrease [4]: 67.1% (active)
GLP1 secretion stimulation [5]: 7.5% (inactive)
inhibition of viability [6]: 99.1% (active)
viability decrease (inhibition) [7]: 120% (active)
viability decrease (inhibition) [8]: 98% (active)
inhibition [9]: -2.43% (inactive)
mean signal [10]: 250 (inactive)
red/green cell ratio (normalised) [11]: 1.12 (inactive)
normalised cell number [11, 16]: 0.93
normalised cell number [11, 17]: 1.05
z-score [12, 18]: -0.257 (inactive)
z-score [12, 19]: 0.309
luciferase signal [14]: 48 AU (inactive)
log fold change Tl+ flux (F380Y): 0.286 (active) and 0.195 (active)
log fold change Tl+ flux (F380Y/beta1): 0.844 (active) and 0.685 (active)
log fold change Tl+ flux (F380Y/beta2Delta): 0.62 (active) and 0.894 (active)

CCCNCC(O)COc1ccccc1C(=O)CCc1ccccc1 (stereo not drawn)
nuclear beta-catenin stimulation ([1]; at 10 µM): 0.3% (inactive)
nuclear beta-catenin stimulation ([1]; stimulation, at 2 µM): 0.1%
insulin secretion stimulation [2]: 32.4% (active)
viability decrease [3]: 7.9% (inactive)
tube area decrease [4]: 24.9% (inactive)
GLP1 secretion stimulation [5]: -2.7% (inactive)
inhibition of viability [6]: 32.5% (inactive)
viability decrease (inhibition) [7]: 41% (inactive)
viability decrease (inhibition) [8]: 10.6% (inactive)
inhibition [9]: -5.6% (inactive)
mean signal [10]: 272 (inactive)
red/green cell ratio (normalised) [11]: 1.04 (inactive)
normalised cell number [11, 16]: 1.35
normalised cell number [11, 17]: 1.41
z-score [12, 18]: -0.438 (inactive) and -0.541 (inactive) and -0.854 (inactive)
z-score [12, 19]: -0.529 and -0.098 and 0.366
remaining NAD [13]: 10 nM (inactive)
luciferase signal [14]: 116 AU (inactive)
log fold change Tl+ flux (F380Y): 0.197 (active)
log fold change Tl+ flux (F380Y/beta1): 0.0626 (inactive)
log fold change Tl+ flux (F380Y/beta2Delta): 0.0815 (active)

Clc1ccc2c(c1)C(N1CCNCC1)=Nc1ccccc1O2
nuclear beta-catenin stimulation ([1]; at 10 µM): 0.3% (inactive)
nuclear beta-catenin stimulation ([1]; stimulation, at 2 µM): -0.6%
insulin secretion stimulation [2]: 16.5% (inactive)
viability decrease [3]: 46.2% (inactive)
tube area decrease [4]: -3.9% (inactive)
GLP1 secretion stimulation [5]: 15.3% (inactive)
inhibition of viability [6]: 57.3% (active)
viability decrease (inhibition) [7]: 90% (active)
viability decrease (inhibition) [8]: 19.2% (inactive)
inhibition [9]: -21.3% (inactive)
mean signal [10]: 211 (inactive)
red/green cell ratio (normalised) [11]: 1.17 (inactive)
normalised cell number [11, 16]: 0.23
normalised cell number [11, 17]: 0.27
z-score [12, 18]: -0.224 (inactive) and 0.465 (inactive)
z-score [12, 19]: 0.449 and -0.479
remaining NAD [13]: 10 nM (inactive)
luciferase signal [14]: 32 AU (inactive)
log fold change Tl+ flux (F380Y): 0.111 (active)
log fold change Tl+ flux (F380Y/beta1): 0.0215 (inactive)
log fold change Tl+ flux (F380Y/beta2Delta): 0.148 (active)
